Experimental data taken from PubChem BioAssay (Tox21).
Values joined by “and” are separate entries in the source; they are usually repeats but may differ in a detail not shown here. Equal entries are not always repeated. Records with an inconclusive call do not appear. A call without a number means that no potency is given here. Active and inactive are the calls of the source. Calls follow the shape of the dose curve; as a rule, active = well fitted activation curve with a large enough effect in the repeat runs; inconclusive = weak or mixed curves; inactive = flat fitted curve, though single readings scatter.
Potency is read from the fitted curve at half-maximal effect.

Test: A CellTox Green Cytotoxicity Assay to monitor cytotoxicity in HEK293 cells - 16 hour (AID 1224888); also: nearly all actives have a fitted effect of over 35% in size
Conditions: CellTox Green fluorescence; series mostly up to 76.8 µM
Description: National Center for Advancing Translational Sciences [NCATS]
NIH Chemical Genomics Center [NCGC]
U.S. Environmental Protection Agency [EPA]
National Institutes of Environmental Health Sciences [NIEHS]
National Toxicology Program [NTP]
Cell-based models are critical for drug discovery. Determining the natural cytotoxic effects resulting from test compounds is an essential research activity. A CellTox Green Cytotoxicity Assay to monitor cytotoxicity in real time of continues cell culture during 40 hours of the compound treatment was used to screen Tox21 10K library compounds in Hek293 cells. CellTox Green Cytotoxicity Assay is a nonlytic, homogeneous, biofluorescent method to measure cytotoxicity in cell culture after experimental manipulation. The assay system uses a proprietary asymmetric cyanine dye that is excluded from viable cells but preferentially stains the dead cell's DNA. […] Viable cells produce no appreciable increases in fluorescence. Therefore, the fluorescence signal produced by the binding interaction with dead cell DNA is proportional to cytotoxicity.
The mixture of Hek293 cell suspension and reagents were dispensed at 600cells/6 ul/well in 1536-well tissue culture treated black solid bottom plates using a Multidrop dispenser. After the assay plates were incubated at a 37 C/5% CO2 incubator for 5 hours, 23 nL of compounds dissolved in DMSO, positive and negative controls was transferred to the assay plate by a pintool work station. The plates were incubated at 37 C for 40 hours. The fluorescence intensity were measured at 0h, 8h, 16h, 24h, 32h and 40h time points using ViewLux plate reader during compound treatment.
With `Nc1ccc2c(c1)CN1C(=O)c3ccccc3C1=N2` the Potency was 10.4 µM (active).
For `NC(CO)(CO)CO`, the Potency was “inactive”.
With `CC(=O)CC(c1ccccc1)c1c(O)c2ccccc2oc1=O` (stereo not given) the Potency was “inactive”.
In the case of `CN1[C@@H]2CC(OC(=O)[C@H](CO)c3ccccc3)C[C@H]1[C@@H]1O[C@@H]12` (stereo not given in full), the Potency is reported as “inactive”.
With `CN1CCC[C@H]1c1cccnc1` the Potency was “inactive”.
For `C/C=C/C=C/C(=O)O`, the Potency was “inactive”.
In the case of `O=CC(=O)c1ccccc1`, the Potency is reported as “inactive”.
In the case of `CN(C)C(=O)Nc1ccc(Cl)c(Cl)c1`, the Potency is reported as “inactive”.
For `O=C1O[C@H]([C@@H](O)CO)C(O)=C1O`, the Potency was “inactive”.
For `F[B-](F)(F)F`, the Potency was “inactive”.
In the case of `CC(=O)Nc1c(I)c(NC(C)=O)c(I)c(C(=O)O)c1I`, the Potency is reported as “inactive”.
With `Cc1ncc([N+](=O)[O-])n1C` the Potency was “inactive”.
With `NS(=O)(=O)O` the Potency was “inactive”.
With `O=c1[nH]cnc2c1ncn2[C@H]1CC[C@@H](CO)O1` the Potency was “inactive”.
In the case of `NC(=O)c1cccnc1`, the Potency is reported as “inactive”.
For `CC1(C)S[C@@H]2[C@H](NC(=O)[C@H](N)c3ccccc3)C(=O)N2[C@H]1C(=O)O`, the Potency was “inactive”.
For `CCCCNC(=O)NS(=O)(=O)c1ccc(C)cc1`, the Potency was “inactive”.
With `O=C(O)c1ccccc1` the Potency was “inactive”.
For `COc1ccc2c(c1)c(CC(=O)O)c(C)n2C(=O)c1ccc(Cl)cc1`, the Potency was “inactive”.
For `Cc1c(C(=O)O)c(O)cc2c1C(=O)c1c(O)c([C@@H]3O[C@H](CO)[C@@H](O)[C@H](O)[C@H]3O)c(O)c(O)c1C2=O`, the Potency was “inactive”.
With `O=C(Nc1ncc([N+](=O)[O-])s1)c1cccs1` the Potency was “inactive”.
For `CCN(CC)C(=O)c1cccc(C)c1`, the Potency was “inactive”.
In the case of `Cc1cc(C)nc(NS(=O)(=O)c2ccc(N)cc2)n1`, the Potency is reported as “inactive”.
For `C=C(C)C(=O)OCC(C)O` (stereo not given), the Potency was “inactive”.
With `CCc1nc(N)nc(N)c1-c1ccc(Cl)cc1` the Potency was “inactive”.
For `CNNCc1ccc(C(=O)NC(C)C)cc1`, the Potency was “inactive”.
In the case of `CCCCCCCCCCCCCCCC[N+](C)(C)Cc1ccccc1`, the Potency is reported as 50.5 µM (active) and 44.4 µM (active) and 23.9 µM (active).
In the case of `O=C1OC2(c3ccccc31)c1cc(Br)c(O)c(Br)c1Oc1c2cc(Br)c(O)c1Br`, the Potency is reported as 4.43 µM (active) and 7.11 µM (active) and 19 µM (active).
In the case of `CCCCOC(=O)c1ccc(O)cc1`, the Potency is reported as “inactive”.
With `CCCCC1(COC(=O)CCC(=O)O)C(=O)N(c2ccccc2)N(c2ccccc2)C1=O` the Potency was “inactive”.
For `COc1cccc(O)c1O`, the Potency was “inactive”.
In the case of `O=C1NS(=O)(=O)c2ccccc21`, the Potency is reported as “inactive”.
In the case of `C=C1CC[C@H](O)C/C1=C\C=C1/CCC[C@]2(C)[C@@H]([C@H](C)CCCC(C)C)CC[C@@H]12`, the Potency is reported as “inactive”.
For `O=c1[nH]cc(F)c(=O)[nH]1`, the Potency was “inactive”.
With `CC12CCC(CC1)C(C)(C)O2` the Potency was “inactive”.
In the case of `Nc1c(N=Nc2ccc(-c3ccc(N=Nc4cc(S(=O)(=O)O)c5ccccc5c4N)cc3)cc2)cc(S(=O)(=O)O)c2ccccc12`, the Potency is reported as “inactive”.
For `CCOC(N)=O`, the Potency was “inactive”.
For `CC(O)(P(=O)(O)O)P(=O)(O)O`, the Potency was “inactive”.
With `CCCCC(CC)C(=O)O` (stereo not given) the Potency was “inactive”.
For `OC[C@H]1O[C@H](O[C@]2(CCl)O[C@H](CCl)[C@@H](O)[C@@H]2O)[C@H](O)[C@@H](O)[C@H]1Cl`, the Potency was “inactive”.
